Experimental data reported in PubChem BioAssay (NCATS).
Inconclusive results are not listed. Calls of active or inactive are those of the source. Unless noted, calls come from the whole dose curve; as a rule, active = well fitted curve in the direction sought with a large enough effect; inconclusive = small, poorly fitted or top-dose-only effect, or another doubt; inactive = no such curve, though single readings can be large; an effect the other way counts as inactive or inconclusive.

Legend:
[1] = qHTS Assay for Identification of Small Molecule Inducers of Hypoxia Response (AID 2120; active = well fitted curve in the direction sought with a large enough effect in the signal ratio, with a control signal flat, not every such curve was filed as active; the % refers to the signal ratio)
Method in brief: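 ME-180 HRE-bla cells plated in Opti-MEM/0.5% dialyzed FBS, rested 4-5 h, then dosed with compound titrations by pin tool. After 17 h at 37 degrees C, CCF4 dye loaded 2.5 h at RT; 460/530 nm ratio gave %Activity and AC50.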

[2] = qHTS for differential inhibitors of proliferation of Plasmodium falciparum line D10 (AID 1877);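 note: parasites grown with compound for 72 h before DNA staining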
[3] = qHTS for differential inhibitors of proliferation of Plasmodium falciparum line Dd2 (AID 1882); conditions: Potency: Plasmodium falciparum Dd2 proliferation inhibition; note: nearly all actives have a fitted effect of over 65% in size; note: potency is the fitted concentration of half-maximal effect
Method in brief: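 Dd2-infected erythrocytes (0.3% parasitemia, 2.5% hematocrit final) incubated with compound 72 h at 37 C, 5% CO2; lysed with saponin/Triton buffer containing SYBR Green I, incubated overnight in the dark, then read by fluorescence (485/535 nm). Normalized to 0.29 uM artemisinin and DMSO.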

[4] = qHTS for differential inhibitors of proliferation of Plasmodium falciparum line W2 (AID 1883); conditions: Potency: Plasmodium falciparum W2 proliferation inhibition;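 note: parasites grown with compound for 72 h before lysis and staining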; note: potency is the fitted concentration of half-maximal effect
[5] = qHTS for differential inhibitors of proliferation of Plasmodium falciparum line HB3 (AID 1886); conditions: Potency: Plasmodium falciparum HB3 proliferation inhibition;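 note: parasites grown with compound for 72 h before SYBR Green readout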
[6] = qHTS Assay for Modulators of Human Peripheral Myelin Protein 22 (PMP22) Expression/Activity (AID 1967; active = well fitted curve in the direction sought with a large enough effect in the signal ratio; the % refers to the signal ratio)
Method in brief: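 Mouse MSC80 Schwann cells carrying Pmp22 promoter–green click beetle luciferase plus EF-alpha–red luciferase control, dosed 24 h at 37 °C. Dual-filter luminescence, overlap-corrected; %Activity from green/red ratio normalised to untreated cells, concentration-response curves fitted.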

[7] = biological target: Ferritin light chain (Equus caballus) (UniProt P02791); assay: qHTS Validation Assay for Identification of Novel General Anesthetics (AID 2323)
Ferritin light chain (Equus caballus), sequence (P02791 2-175 limits assumed): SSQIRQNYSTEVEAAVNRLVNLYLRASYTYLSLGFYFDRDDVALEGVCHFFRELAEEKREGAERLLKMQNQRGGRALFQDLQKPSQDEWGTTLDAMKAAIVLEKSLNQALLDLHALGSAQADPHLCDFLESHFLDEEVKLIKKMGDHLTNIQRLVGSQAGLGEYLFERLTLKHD
Method in brief: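 Horse-spleen apoferritin (10 uM) in PBS with 50% saturated 1-aminoanthracene; compounds pin-transferred, 10 min at room temperature. Fluorescence read at 380/535 nm, normalized to free 1-AMA and 1-AMA/apoferritin values; four-parameter Hill fit.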

[8] = biological target: ATP-dependent DNA helicase Q1 (Homo sapiens) (UniProt P46063); assay: qHTS Validation Assay for Inhibitors of RecQ-Like Dna Helicase 1 (RECQ1) (AID 2353)
ATP-dependent DNA helicase Q1 (Homo sapiens), sequence (P46063 whole entry, looked up): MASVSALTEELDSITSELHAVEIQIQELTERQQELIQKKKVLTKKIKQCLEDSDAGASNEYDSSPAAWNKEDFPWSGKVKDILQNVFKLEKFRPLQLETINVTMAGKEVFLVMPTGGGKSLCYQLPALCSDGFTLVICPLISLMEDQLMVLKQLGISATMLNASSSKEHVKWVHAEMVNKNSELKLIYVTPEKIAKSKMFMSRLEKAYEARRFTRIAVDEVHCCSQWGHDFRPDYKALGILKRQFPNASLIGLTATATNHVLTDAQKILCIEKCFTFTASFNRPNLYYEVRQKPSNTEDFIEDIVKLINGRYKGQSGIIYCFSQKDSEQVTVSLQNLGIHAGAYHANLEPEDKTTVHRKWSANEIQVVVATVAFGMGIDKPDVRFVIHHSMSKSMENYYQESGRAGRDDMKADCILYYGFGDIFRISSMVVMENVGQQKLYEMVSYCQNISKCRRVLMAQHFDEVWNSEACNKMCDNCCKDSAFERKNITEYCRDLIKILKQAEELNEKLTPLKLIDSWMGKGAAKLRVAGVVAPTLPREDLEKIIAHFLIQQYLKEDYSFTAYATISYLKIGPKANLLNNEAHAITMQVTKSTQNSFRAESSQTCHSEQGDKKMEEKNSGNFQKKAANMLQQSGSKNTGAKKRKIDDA
Method in brief: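 50 nM RECQ1T1 preincubated 15 min with compound in Tris pH 8.0 buffer with MgCl2, DTT, Tween-20 and 2.5 ug/ml poly(dI-dC); started with 200 nM TAMRA/BHQ-2 forked duplex and 2 mM ATP. Unwinding read as fluorescence (525/598 nm), two reads 2 h apart.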

[9] = biological target: RecQ-like DNA helicase BLM (Homo sapiens) (UniProt P54132); assay: qHTS Validation Assay for Inhibitors of Bloom's syndrome helicase (BLM) (AID 2364)
Method in brief: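 Forked 20-bp duplex substrate (200 nM, TAMRA/BHQ-2) plus 2 mM ATP added after 15 min compound preincubation with 50 nM enzyme, pH 8.0, poly(dI-dC) 2.5 ug/ml. Strand separation followed by fluorescence (525/598 nm) over 2 h, normalized to enzyme-free and DMSO controls.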

[10] = Cytometric Cell-Based qHTS for Inhibitors of the mTORC1 Signaling Pathway in MEF (Tsc2-/-, p53-/-) Cells (AID 2660);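 note: percent of cells above a phospho-rpS6 to PI ratio cutoff in each well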
Method in brief: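 Tsc2-/-, p53-/- MEFs (empty vector) exposed to compound 24 h at 37 C, fixed, stained with Alexa-488 anti-phospho-rpS6 Ser235/236 and propidium iodide. Acumen laser scanning; phospho-S6/PI ratio thresholded against 7.5 nM rapamycin, reported as % positive cells.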

[11] = High Content Imaging Cell-Based qHTS for Inhibitors of the mTORC1 Signaling Pathway in MEF (Tsc2-/-, p53-/-) Cells (AID 2666); conditions: at 38.3 µM (top of the series);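 note: percent of cells scored positive for phospho-rpS6 Ser235/236 immunostaining by imaging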
Method in brief: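 Cells were plated, dosed with compound after 24 hrs, and incubated another 24 hrs at 37 degree Celsius. Fixed cells were immunostained for phospho-rpS6 Ser235/236 and counterstained, and the normalized signal was scored as % active cells against rapamycin and DMSO controls.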

[12] = High Content Imaging Cell-Based qHTS for Inhibitors of the mTORC1 Signaling Pathway in MEF Cells (AID 2667);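 note: Tsc2-/- p53-/- MEFs stably re-expressing wild-type Tsc2 exposed 24 h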
Method in brief: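 Immunofluorescence for rpS6 phosphorylation in MEFs of Tsc2-/-, p53-/- background rescued with WT Tsc2. Compound exposure lasted 24 hrs. Inhibition was scored against rapamycin-treated control wells.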

[13] = Cytometry Cell-Based qHTS for Inhibitors of the mTORC1 Signaling Pathway in MEF cells (AID 2668);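 note: Tsc2-/- p53-/- mouse embryonic fibroblasts stably re-expressing wild-type Tsc2; percent cells positive for phospho-rpS6 Ser235/236 relative to propidium iodide stain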
Method in brief: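 MEFs (Tsc2-/-, p53-/- stably expressing WT Tsc2) treated 24 h at 37 degree Celsius, fixed, stained with Alexa-488 anti-phospho-rpS6 Ser235/236 and propidium iodide; Acumen laser scanning. Reported as % positive cells, phospho-S6 normalized to PI.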

[14] = Validation screen for inhibitors of Lassa infection (AID 463096; calls by dose curve)
[15] = Validation screen for small molecules that induce DNA re-replication in MCF 10A normal breast cells (AID 463097); note: nearly all actives have a fitted effect of over 60% in size
Method in brief: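 MCF 10A cells exposed to compound 48 hr at 37 C, 5% CO2, then Hoechst-stained 40 min. Laser-scanning imaging of nuclear DNA content (405 nm ex, 500-530 nm em); re-replication scored as rise in nuclei with elevated fluorescence intensity.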

[16] = biological target: Ubiquitin carboxyl-terminal hydrolase 2 (Homo sapiens) (UniProt O75604); assay: qHTS Validation Assay for Inhibitors of Ubiquitin-specific Protease USP2a Using CHOP2 as the Reporter (AID 463106)
Ubiquitin carboxyl-terminal hydrolase 2 (Homo sapiens), sequence (O75604 whole entry, looked up): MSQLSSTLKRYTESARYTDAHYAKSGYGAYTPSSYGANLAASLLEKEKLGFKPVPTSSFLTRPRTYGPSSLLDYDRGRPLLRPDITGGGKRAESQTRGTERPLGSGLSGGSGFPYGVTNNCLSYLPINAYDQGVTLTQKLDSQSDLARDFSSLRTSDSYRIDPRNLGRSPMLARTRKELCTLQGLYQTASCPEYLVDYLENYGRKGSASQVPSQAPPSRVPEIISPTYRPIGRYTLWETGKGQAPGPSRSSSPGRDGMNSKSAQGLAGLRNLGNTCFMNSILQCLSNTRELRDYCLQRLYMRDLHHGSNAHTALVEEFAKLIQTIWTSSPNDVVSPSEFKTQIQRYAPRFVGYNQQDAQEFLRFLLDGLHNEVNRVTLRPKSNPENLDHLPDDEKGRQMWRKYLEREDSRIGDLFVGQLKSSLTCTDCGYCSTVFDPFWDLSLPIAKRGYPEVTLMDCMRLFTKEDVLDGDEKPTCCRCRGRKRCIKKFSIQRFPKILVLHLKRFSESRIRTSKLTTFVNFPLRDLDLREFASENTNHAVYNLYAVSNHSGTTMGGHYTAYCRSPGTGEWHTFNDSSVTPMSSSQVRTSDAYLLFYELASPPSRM
Method in brief: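 10nM USP2 core + cpd, 30min RT; add 25nM Ub-CHOP2/25nM substrate; 60min RT; FI 485/531nm. Buffer Tris pH 8.0, CaCl2, BME, CHAPS. Norm. to NEM = 100% inhibition; time-zero read flags fluorescent artifacts.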

[17] = biological target: DNA polymerase III PolC-type (Bacillus subtilis (strain 168)) (UniProt P13267); assay: qHTS Validation Assay for the Inhibitors of DNA Replication in Gram-Positive Bacteria (AID 485295);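 note: PicoGreen fluorescence of double-stranded DNA made on primed circular M13 template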
DNA polymerase III PolC-type (Bacillus subtilis (strain 168)), sequence (P13267 whole entry, looked up): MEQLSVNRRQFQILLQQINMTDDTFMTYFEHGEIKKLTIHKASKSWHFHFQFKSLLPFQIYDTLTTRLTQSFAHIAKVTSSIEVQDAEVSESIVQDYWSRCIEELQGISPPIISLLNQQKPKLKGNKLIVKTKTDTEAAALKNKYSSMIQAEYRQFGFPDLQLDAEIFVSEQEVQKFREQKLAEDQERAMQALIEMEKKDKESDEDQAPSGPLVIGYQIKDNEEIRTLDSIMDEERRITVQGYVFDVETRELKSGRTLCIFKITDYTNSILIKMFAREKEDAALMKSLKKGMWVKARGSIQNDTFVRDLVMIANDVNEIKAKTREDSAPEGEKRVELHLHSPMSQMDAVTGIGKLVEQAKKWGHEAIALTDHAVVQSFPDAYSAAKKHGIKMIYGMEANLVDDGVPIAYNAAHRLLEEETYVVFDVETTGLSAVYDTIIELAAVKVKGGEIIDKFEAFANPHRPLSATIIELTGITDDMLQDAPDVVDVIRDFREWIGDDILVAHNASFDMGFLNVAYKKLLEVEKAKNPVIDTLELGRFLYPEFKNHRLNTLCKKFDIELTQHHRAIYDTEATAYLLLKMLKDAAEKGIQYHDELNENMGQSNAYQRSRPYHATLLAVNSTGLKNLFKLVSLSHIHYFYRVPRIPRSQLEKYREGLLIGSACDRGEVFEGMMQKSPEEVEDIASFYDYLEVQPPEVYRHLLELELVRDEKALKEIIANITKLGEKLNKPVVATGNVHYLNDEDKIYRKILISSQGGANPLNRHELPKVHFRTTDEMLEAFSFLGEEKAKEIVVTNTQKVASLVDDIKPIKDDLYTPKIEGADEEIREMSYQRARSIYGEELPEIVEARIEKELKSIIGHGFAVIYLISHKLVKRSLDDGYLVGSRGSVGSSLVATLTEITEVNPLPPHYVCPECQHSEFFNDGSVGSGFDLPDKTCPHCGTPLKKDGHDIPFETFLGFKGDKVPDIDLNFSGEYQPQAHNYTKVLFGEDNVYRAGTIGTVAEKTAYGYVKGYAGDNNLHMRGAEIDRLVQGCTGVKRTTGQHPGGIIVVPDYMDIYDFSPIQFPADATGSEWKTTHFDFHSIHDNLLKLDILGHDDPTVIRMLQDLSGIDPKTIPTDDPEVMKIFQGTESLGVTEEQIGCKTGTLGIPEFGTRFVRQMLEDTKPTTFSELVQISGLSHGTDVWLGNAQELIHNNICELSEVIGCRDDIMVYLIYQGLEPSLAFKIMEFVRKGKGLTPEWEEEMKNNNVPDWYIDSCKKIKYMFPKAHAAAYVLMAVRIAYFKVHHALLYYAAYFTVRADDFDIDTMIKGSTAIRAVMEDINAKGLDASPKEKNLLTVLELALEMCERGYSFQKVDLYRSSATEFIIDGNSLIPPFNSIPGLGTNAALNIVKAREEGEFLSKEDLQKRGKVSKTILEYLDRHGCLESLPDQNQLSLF
Method in brief: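 Reconstituted B. subtilis Pol III holoenzyme (PolC, beta clamp, SSB, primase) preincubated with compound, then M13Gori single-stranded circular template with dNTPs/NTPs added; room temperature reaction. Stopped with EDTA/PicoGreen; dsDNA fluorescence read, EDTA as full-inhibition control.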

[18] = biological target: Tumor susceptibility gene 101 protein (Homo sapiens) (UniProt Q99816); assay: qHTS Validation Assay for Iinhibitors of HIV-1 Budding by Blocking the Interaction of PTAP/TSG101 (AID 485342; calls by dose curve)
Tumor susceptibility gene 101 protein (Homo sapiens), sequence (Q99816 whole entry, looked up, the tested form may be a part): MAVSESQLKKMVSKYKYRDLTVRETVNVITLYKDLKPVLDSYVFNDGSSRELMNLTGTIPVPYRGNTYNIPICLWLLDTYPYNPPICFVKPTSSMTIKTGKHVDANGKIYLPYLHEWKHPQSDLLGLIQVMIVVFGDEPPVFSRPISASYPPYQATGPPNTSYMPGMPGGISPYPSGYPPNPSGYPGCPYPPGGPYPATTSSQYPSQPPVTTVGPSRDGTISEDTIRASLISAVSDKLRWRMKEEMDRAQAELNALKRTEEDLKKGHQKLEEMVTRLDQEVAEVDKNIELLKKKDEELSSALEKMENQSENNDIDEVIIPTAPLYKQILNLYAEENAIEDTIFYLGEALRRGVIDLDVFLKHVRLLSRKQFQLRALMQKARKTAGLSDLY
Method in brief: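 Tsg101 binding domain (10 uM) with FITC-labeled PTAP peptide (50 nM) in HEPES pH 7.5 buffer, 20 min at r.t. with compounds. Binding measured by fluorescence polarization.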

[19] = qHTS Validation Assay to Find Inhibitors of Chronic Active B-Cell Receptor Signaling (AID 485345; active = well fitted curve in the direction sought with a large enough effect in the main read-out, with a control signal flat, not every such curve was filed as active)
Method in brief: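 Read-out: ratio of filter-corrected green (IkappaBalpha fusion) to red (native) luciferase signal in doxycycline-induced TMD8 cells after 4 h at 37C. Titration spanned 46 uM–3 nM; Data were normalised to basal cells and 10 uM MG-132 wells.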

[20] = biological target: Beta-2 adrenergic receptor (Homo sapiens) (UniProt P07550); assay: qHTS validation assay of beta-arrestin-biased ligands of beta2-adrenergic receptor (AID 485366)
Beta-2 adrenergic receptor (Homo sapiens), sequence (P07550 whole entry, looked up): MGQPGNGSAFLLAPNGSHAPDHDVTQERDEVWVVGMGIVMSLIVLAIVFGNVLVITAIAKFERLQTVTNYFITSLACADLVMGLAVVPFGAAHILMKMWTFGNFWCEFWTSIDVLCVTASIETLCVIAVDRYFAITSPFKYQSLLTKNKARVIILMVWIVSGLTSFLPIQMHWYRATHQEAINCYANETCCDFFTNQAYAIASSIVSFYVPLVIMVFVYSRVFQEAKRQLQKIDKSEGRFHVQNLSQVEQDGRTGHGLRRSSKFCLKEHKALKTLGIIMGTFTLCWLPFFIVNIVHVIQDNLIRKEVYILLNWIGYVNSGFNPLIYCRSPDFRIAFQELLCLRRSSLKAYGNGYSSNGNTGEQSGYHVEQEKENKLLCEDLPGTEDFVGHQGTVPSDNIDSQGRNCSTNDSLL
Method in brief: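 Tango cells expressing recombinant beta2-AR and beta-arrestin with tTA-driven luciferase, in DMEM with 1% FBS. Compounds were titrated up to 46 microM for 18 hr at 37 degrees C. Luminescence was read 15 min after substrate; curves were fitted and class-assigned.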

Measured: Potency

COC(=O)C(c1ccccc1)C1CCCCN1 (stereo unspecified)
inactive: [1]

CC(C)N(CCC(C(N)=O)(c1ccccc1)c1ccccn1)C(C)C (stereo unspecified)
active: [4] 8.91 µM
not listed: [1]
inactive: all other assays above

O=C(CCCN1CCC2(CC1)C(=O)NCN2c1ccccc1)c1ccc(F)cc1
inactive: [7] | [8] | [10] | [11] | [12] | [13] | [16] | [17] | [18] | [20]

CCCNC(C)C(=O)Nc1ccccc1C (stereo unspecified)
inactive: [14]

C[C@]1(O)CC[C@H]2[C@@H]3CCC4=CC(=O)CC[C@]4(C)[C@@]3(F)[C@@H](O)C[C@@]21C
inactive: [1]

NCCc1ccc(O)cc1
not listed: [1] | [9]
inactive: all other assays above

CCCC(C)(COC(N)=O)COC(N)=O
inactive: [1]

CCN(Cc1ccncc1)C(=O)C(CO)c1ccccc1 (stereo unspecified)
inactive: [14]

Nc1ccccc1C(=O)O
inactive: [1]

CC(C)(C)NCC(O)c1ccccc1Cl (stereo unspecified)
active: [3] 12.6 µM | [4] 4.47 µM
not listed: [1] | [2] | [5] | [6] | [9]
inactive: all other assays above

CC(C)c1cccc(C(C)C)c1O
not listed: [1] | [7] | [9]
inactive: all other assays above

O=c1[nH]oc2c1CCNC2
not listed: [1] | [6] | [7] | [9] | [15]
inactive: all other assays above

C=C(C)[C@H]1CN[C@H](C(=O)O)[C@H]1CC(=O)O
not listed: [1] | [6] | [9]
inactive: all other assays above

CCN(CC)C(=O)c1ccc(O)c(OC)c1
inactive: [14]

CC(C)NC(C)C
inactive: [1]

CN1C(=O)CCS(=O)(=O)C1c1ccc(Cl)cc1 (stereo unspecified)
not listed: [1] | [4] | [6]
inactive: all other assays above
